These results are taken from PubChem BioAssay (Tox21).

A short description of assay [1]: qHTS assay for small molecules that induce genotoxicity in human embryonic kidney cells expressing luciferase-tagged ATAD5 (AID 651632). Further: on the % scale 0 is the no-effect control and ±100 the full control effect; nearly all actives have a fitted effect of over 15% in size. Summed up:
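Genotoxicity read-out via ATAD5-luciferase: HEK293T cells, 16 hr compound incubation at 37C, Amplite detection.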
Background: In qHTS, concentration-response curves come from the screen itself.

A short description of assay [2]: qHTS assay for small molecule agonists of the p53 signaling pathway - cell viability (AID 651633; calls by dose curve; further: nearly all actives have a fitted effect of over 30% in size; further: potency means the concentration at half of the fitted maximal effect). Put shortly:
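p53RE-bla cells were treated with compound for 16 hours at 37 C. Cytotoxicity was then measured as CellTiter-Glo luminescence after 30 min at room temperature.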

Assay [3] can be described thus: qHTS assay for small molecule disruptors of the mitochondrial membrane potential - cell viability (AID 720634; calls by dose curve; further: nearly all actives have a fitted effect of over 20% in size; further: potency means the concentration at half of the fitted maximal effect). Put shortly:
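Human hepatoma HepG2 cells were treated for 1 hr with test chemicals, then given m-MPI dye and CellTiter-Glo. Cell viability reflects luminescence proportional to cellular ATP.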

Assay [4] can be described thus: qHTS assay for small molecule disruptors of the mitochondrial membrane potential (AID 720635). Further: potency means the concentration at half of the fitted maximal effect. Put shortly:
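HepG2 cells exposed to compound 1 hr at 37C, then Mito-MPS dye 30 min. Ratio read of aggregate (540/590 nm) versus monomer (490/535 nm) fluorescence.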

Assay [5] in a line: qHTS assay to test for compound auto fluorescence at 590 nm (red) in HepG2 cells (AID 720674). Further: on the % scale 0 is the no-effect control and ±100 the full control effect. Put shortly:
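HepG2 cells, 2,000 per well in MEM with 10% FBS, attached overnight at 37 C, then got 23 nL compound or DMSO. After 1 hr at 37 C, 5% CO2, red fluorescence was read at 540/590 nm against Rose Bengal sodium as reference.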

A short description of assay [6]: qHTS assay to test for compound auto fluorescence at 535 nm (green) in HepG2 cells (AID 720675). Further: on the % scale 0 is the no-effect control and ±100 the full control effect.
Assay [7] is described as follows: qHTS assay to test for compound auto fluorescence at 460 nm (blue) in HEK293 cells (AID 720678). Further: on the % scale 0 is the no-effect control and ±100 the full control effect. Put shortly: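 Blue-channel (Ex/Em 405/460 nm) intensity measured in HEK293 cultures after overnight compound exposure at 37C; signal expressed relative to triamterene. Cells plated 2,000 per well in 10% dialyzed FBS medium and allowed 4-5 hr to attach.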
The nature of assay [8]: qHTS assay to test for compound auto fluorescence at 590 nm (red) in HEK293 cells (AID 720679). Further: on the % scale 0 is the no-effect control and ±100 the full control effect. Summed up:
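Red-channel autofluorescence (Ex/Em 540/590 nm; Rose Bengal sodium reference) was measured after overnight 37C, 5% CO2 exposure of attached HEK293 cells, 2,000 per well in medium with 10% dialyzed FBS.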

Assay [9] in a line: qHTS assay to test for compound auto fluorescence at 535 nm (green) in HEK293 cells (AID 720680). Further: on the % scale 0 is the no-effect control and ±100 the full control effect.
Assay [10] is described as follows: qHTS assay to test for compound auto fluorescence at 460 nm (blue) in HEK293 cell free culture (AID 720681). Further: on the % scale 0 is the no-effect control and ±100 the full control effect. Put shortly: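 Compounds were added to cell-free DMEM with 10% FBS and fluorescence read directly. The blue channel used 405 nm excitation and 460 nm emission, with triamterene as the reference fluorophore.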
The nature of assay [11]: qHTS assay to test for compound auto fluorescence at 535 nm (green) in HEK293 cell free culture (AID 720682). Further: on the % scale 0 is the no-effect control and ±100 the full control effect. Put shortly:
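No cells present: wells hold DMEM supplemented with 10% FBS, into which compound or vehicle is pinned. Green emission is then recorded (485 nm excitation, 535 nm emission) and scaled to fluorescein.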

A short description of assay [12]: qHTS assay to test for compound auto fluorescence at 590 nm (red) in HEK293 cell free culture (AID 720683). Further: on the % scale 0 is the no-effect control and ±100 the full control effect. Summed up: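 Cell-free wells of DMEM with 10% FBS received compound, and intrinsic fluorescence was read at excitation/emission 540/590 nm. Values expressed as equivalence to Rose Bengal sodium.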
Assay [13] is described as follows: qHTS assay to test for compound auto fluorescence at 590 nm (red) in HepG2 cell free culture (AID 720684). Further: on the % scale 0 is the no-effect control and ±100 the full control effect. Put shortly:
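Compounds are added to culture medium (MEM, 10% FBS) lacking cells, then fluorescence is read at excitation 540 nm, emission 590 nm, with Rose Bengal sodium as the equivalency standard.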

A short description of assay [14]: qHTS assay to test for compound auto fluorescence at 460 nm (blue) in HepG2 cell free culture (AID 720685). Further: on the % scale 0 is the no-effect control and ±100 the full control effect. Summed up:
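Compound (23 nL) or DMSO pinned into cell-free MEM with 10% FBS; blue fluorescence read at 405/460 nm excitation/emission, expressed as auto-fluorescence equivalency to triamterene.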

Assay [15] can be described thus: qHTS assay to test for compound auto fluorescence at 535 nm (green) in HepG2 cell free culture (AID 720686). Further: on the % scale 0 is the no-effect control and ±100 the full control effect.
Assay [16] can be described thus: qHTS assay to test for compound auto fluorescence at 460 nm (blue) in HepG2 cells (AID 720687). Further: on the % scale 0 is the no-effect control and ±100 the full control effect. Put shortly: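 HepG2 cells in MEM with 10% FBS, attached overnight at 37 C, were exposed to compound or DMSO for 1 hr at 37 C, 5% CO2. Blue fluorescence was read at 405/460 nm, with triamterene as reference fluorophore.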
The nature of assay [17]: qHTS assay for small molecules that induce genotoxicity in human embryonic kidney cells expressing luciferase-tagged ATAD5 - cell viability (AID 651634; calls by dose curve; further: nearly all actives have a fitted effect of over 25% in size; further: potency means the concentration at half of the fitted maximal effect). Put shortly: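 Live-cell protease activity (CellTiter-Fluor, fluorescence) indicates viability. HEK293T cells with luciferase-tagged ATAD5; 15.5 hr compound treatment at 37C.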
For assay [18], the target named is Glucocorticoid receptor (Homo sapiens) (UniProt P04150). Nature of the assay: qHTS assay to identify small molecule agonists of the glucocorticoid receptor (GR) signaling pathway (AID 720691; active means well fitted activation curve with a large enough effect in the signal ratio in the repeat runs, not every such curve was filed as active; the % refers to the signal ratio; further: on the % scale 0 is the no-effect control and ±100 the full control effect). Put shortly: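 Beta-lactamase reporter activity, read as fluorescence intensity, was measured in GR-bla HeLa cells exposed to compounds for 18 h at 37 C and then loaded with LiveBLAzer B/G FRET substrate for 2 h at room temperature.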
Chain of Glucocorticoid receptor (Homo sapiens) (P04150 whole entry, looked up): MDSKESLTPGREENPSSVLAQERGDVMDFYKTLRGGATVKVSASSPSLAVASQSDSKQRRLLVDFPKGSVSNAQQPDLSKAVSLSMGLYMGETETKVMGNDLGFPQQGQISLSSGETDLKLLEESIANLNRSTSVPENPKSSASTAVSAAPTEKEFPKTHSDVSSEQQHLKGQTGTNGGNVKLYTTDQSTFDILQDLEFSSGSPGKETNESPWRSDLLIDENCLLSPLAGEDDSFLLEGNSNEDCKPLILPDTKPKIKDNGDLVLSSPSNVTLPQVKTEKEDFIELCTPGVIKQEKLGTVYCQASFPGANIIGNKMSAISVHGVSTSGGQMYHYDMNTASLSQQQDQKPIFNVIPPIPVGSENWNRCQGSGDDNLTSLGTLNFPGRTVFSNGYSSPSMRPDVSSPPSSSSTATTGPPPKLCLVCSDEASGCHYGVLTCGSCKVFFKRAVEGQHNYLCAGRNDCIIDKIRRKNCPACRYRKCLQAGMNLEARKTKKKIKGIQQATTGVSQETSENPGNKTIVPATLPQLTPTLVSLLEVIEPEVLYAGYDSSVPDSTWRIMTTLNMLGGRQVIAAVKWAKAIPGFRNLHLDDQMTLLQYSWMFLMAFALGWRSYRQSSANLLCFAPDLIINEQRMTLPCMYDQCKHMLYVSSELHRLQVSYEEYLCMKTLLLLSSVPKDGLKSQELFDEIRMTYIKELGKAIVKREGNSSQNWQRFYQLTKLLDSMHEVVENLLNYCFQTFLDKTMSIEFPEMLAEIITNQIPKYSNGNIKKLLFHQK

Assay [19] shares this target. Nature of the assay: qHTS assay to identify small molecule antagonists of the glucocorticoid receptor (GR) signaling pathway (AID 720692; active means well fitted inhibition curve with a large enough effect in the signal ratio in the repeat runs, not every such curve was filed as active; the % refers to the signal ratio; further: potency means the concentration at half of the fitted maximal effect). Put shortly:
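Fluorescence from cleaved LiveBLAzer B/G FRET substrate reports GRE-driven beta-lactamase in HeLa cells; compounds are tested against 5 nM dexamethasone (final) over 18 h at 37 C, substrate incubation 2 h at room temperature.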

“And” between values parts separate entries of the source, which are not always exact repeats. Identical values can stand only once. Unmarked numbers belong to inactive results. Results filed as inconclusive are left out. The source made the active and inactive calls. Unless noted, the call rests on the fitted dose curve; in most records, active means well fitted curve in the direction sought with a large enough effect in the repeat runs; inconclusive means weak or mixed curves; inactive means no such curve, though single readings can be large; an effect the other way counts as inactive or inconclusive.

On to `CCCCCCCCCCCCCC[P+](CCCCCC)(CCCCCC)CCCCCC` (tested in a mixture with another compound), for which the Potency result in [1], in [7], in assay [10], in [14] and in assay [16] was “inactive” in each case. For the same compound, the Potency in [2] is 15.4 µM (active); in [3] it was 24.3 µM (active); in assay [4], 0.243 µM (active). For the same compound, the call in assay [5], in assay [6], in assay [8], in assay [9], in assay [11] and in assay [12] was inactive. Moreover, the call in assay [13] and in assay [15] was inactive.
Take `CC(C)(O)c1cnn2c(-c3ccc(F)c(-c4c(F)cccc4C#N)c3)cnc2n1`: the Potency entry in [1], in assay [2], in [17], in assay [7], in assay [10] and in [14] was “inactive” in each case. For the same compound, the Potency entry in [16] is “inactive”. For the same compound, the Potency in [4] is 19.3 µM (active). For the same compound, the result in [5], in [6], in assay [8], in assay [9], in assay [11] and in assay [12] was inactive. In addition, the result in assay [13] and in [15] was inactive.
For `CC[C@H](C)[C@H]1O[C@]2(C=C[C@@H]1C)C[C@@H]1C[C@@H](C/C=C(\C)[C@@H](O[C@H]3C[C@H](OC)[C@@H](O[C@H]4C[C@H](OC)[C@@H](O)[C@H](C)O4)[C@H](C)O3)[C@@H](C)/C=C/C=C3\CO[C@@H]4[C@H](O)C(C)=C[C@@H](C(=O)O1)[C@]34O)O2`, the Potency result in [1], in assay [3], in assay [7], in assay [10], in assay [14] and in [16] was “inactive” each time. The Potency entry in [18] is “inactive”. Also, the Potency was 14.4 µM (active) in assay [2], 28.7 µM (active) in assay [4] and 23.9 µM (active) in [19]. In addition, the result in assay [5], in [6], in assay [8], in [9], in [11] and in assay [12] was inactive. Further, the result in [13] and in [15] was inactive.
With `C[C@@H]1O[C@@H](O[C@@H]2C=C3CC[C@@H]4[C@H](CC[C@]5(C)[C@@H](c6ccc(=O)oc6)CC[C@]45O)[C@@]3(C)CC2)[C@H](O)[C@H](O)[C@H]1O`, the Potency result in assay [1], in [3] and in [18] was “inactive” in each case. The Potency in assay [2] was 0.0072 µM (active); in [17] it was 22.7 nM (active); in assay [4], 0.0639 µM (active); in assay [19] it was 0.0574 µM (active). The fluorescence, relative to Rose Bengal in assay [5] was 0.222% [at 18.6 µM]. For the same compound, the fluorescence, % of fluorescein control was -0.0054% [at 18.6 µM] in assay [6] and -0.0466% [at 18.6 µM] in assay [15]. Also, the fluorescence, % of fluorescent control in [8] was -0.104% [at 18.6 µM]; in [10], 0.328% [at 18.6 µM]; in [12] it was -0.024% [at 18.6 µM]; in assay [14], 0.14% [at 18.6 µM]; in assay [16], 0.187% [at 18.6 µM]. In addition, in [9], the fluorescence, % of fluorescein is 0.0243% [at 18.6 µM]. For the same compound, in assay [11], the activity change was 0.0268% [at 18.6 µM]. The fluorescence, % of Rose Bengal in [13] was -0.272% [at 18.6 µM].
As for `C[C@H]1O[C@@H](O[C@H]2[C@@H](O)C[C@H](O[C@H]3[C@@H](O)C[C@H](O[C@H]4CC[C@@]5(C)[C@H](CC[C@@H]6[C@@H]5CC[C@]5(C)[C@@H](C7=CC(=O)OC7)CC[C@]65O)C4)O[C@@H]3C)O[C@@H]2C)C[C@H](O)[C@@H]1O`, the Potency result in [1], in assay [3], in assay [10], in assay [14], in assay [16] and in [18] was “inactive” each time. The Potency is 47.3 nM (active) and 12.3 nM (active) in [2]; 53.1 nM (active) and 30.8 nM (active) in [17]; 119 nM (active) and 97.5 nM (active) in assay [4]; 0.425 µM (active) in assay [19]. Also, the result in [5], in assay [6], in [8], in [9], in [11] and in assay [12] was inactive. Moreover, the result in assay [13] and in [15] was inactive.
`O=S(=O)(c1ccc(Cl)cc1)c1ccc(Cl)cc1`: the Potency entry in [1], in assay [2], in assay [14], in assay [16] and in [18] was “inactive” in each case. Moreover, the Potency in assay [4] is 4.92 µM (active). Also, the result in [5], in assay [6], in [8], in [9], in assay [11] and in assay [12] was inactive. The compound was called inactive in assay [13] and in assay [15].
With `COP(=S)(OC)Oc1cc(Cl)c(Br)cc1Cl`, the Potency result in assay [1], in assay [2], in assay [17], in [10], in assay [14] and in assay [16] was “inactive” in each case. For the same compound, the Potency is 54.5 µM (active) in assay [3] and 6.86 µM (active) in assay [4]. For the same compound, the call in [5], in [6], in assay [8], in assay [9], in assay [11] and in assay [12] was inactive. Moreover, the call in assay [13] and in [15] was inactive.
Regarding `CCCCOCN(C(=O)CCl)c1c(CC)cccc1CC`, the Potency result in assay [1], in assay [2], in assay [17], in [7], in [14] and in assay [16] was “inactive” each time. Also, the Potency entry in assay [18] was “inactive”. In addition, the compound was classed as inactive in [5], in [6], in assay [8], in assay [9], in assay [11] and in [12]. For the same compound, the compound was called inactive in assay [13] and in [15]. For the same compound, the Potency in assay [19] was 21.9 µM (active).
